PubChem BioAssay (NCATS)
Records with an inconclusive call do not appear. Entries that show only a call come without a potency. The source made the active and inactive calls. Calls come from the whole dose curve; as a rule, active = well fitted curve in the direction sought with a large enough effect; inconclusive = small, poorly fitted or top-dose-only effect, or another doubt; inactive = no such curve, though single readings can be large; an effect the other way counts as inactive or inconclusive.

Tests used:
[1] = molecular target: Alpha-galactosidase A (Homo sapiens) (UniProt P06280); test: Counterscreen for Glucocerebrosidase Inhibitors: qHTS Assay for Human alpha-Galactosidase at pH 4.5 (AID 992)
In short: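 Citrate buffer pH 4.5, Tween-20 0.005%. Enzyme 2 nM, substrate 80 uM, 20 min RT. Stop pH 10. Fluorescence Ex 365/Em 440. AC50 by Hill fit.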

[2] = molecular target: alpha-glucosidase (Oryza sativa, rice) (UniProt Q653V4); test: Counterscreen for Glucocerebrosidase Inhibitors: qHTS Assay for Rice alpha-Glucosidase at pH 5.0 (AID 997)
In short: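 Endpoint fluorogenic assay at pH 5.0: compounds (0.7 nM to 77 uM) titrated against 4 nM rice enzyme and 400 uM 4-MU-alpha-glucoside for 20 min at room temperature; NaOH/glycine stop, read ex 365/em 440 nm, Hill-fitted AC50.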

[3] = Cell Viability - LYMP1-002 - Assay at 24 hr (AID 993)
In short: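 qHTS cytotoxicity at 24 h: CellTiter-Glo ATP luminescence in lymphoblastoid line LYMP1-002 incubated with compound at 37 °C. Concentration-response modeled with the Hill equation for AC50; tetraoctylammonium bromide served as positive control.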

[4] = Cell Viability - LYMP1-002 - Assay at 40 hr (AID 994); note: potency is the fitted concentration of half-maximal effect; nearly all actives have a fitted effect of over 60% in size
In short: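 Cytotoxicity was read as loss of cellular ATP (CellTiter-Glo luminescence) after 40 hr compound exposure at 37 C of 2500 LYMP1-002 lymphoblastoid cells per well. Concentration-response data were fitted with the standard Hill equation to give AC50.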

[5] = molecular target: Alpha-galactosidase (Coffea arabica) (UniProt Q42656); test: Counterscreen for Glucocerebrosidase Inhibitors: qHTS Assay for Coffee Bean alpha-Galactosidase at pH 5.9 (AID 998)
In short: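 In 50 mM citric acid pH 5.9 with 0.005% Tween-20, coffee bean enzyme hydrolyses 80 uM 4-MU alpha-D-galactopyranoside over 20 min at RT. Activity is normalized to controls; AC50 comes from Hill-modelled concentration-response data.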

Alpha-galactosidase (Coffea arabica), sequence (Q42656 whole entry, looked up): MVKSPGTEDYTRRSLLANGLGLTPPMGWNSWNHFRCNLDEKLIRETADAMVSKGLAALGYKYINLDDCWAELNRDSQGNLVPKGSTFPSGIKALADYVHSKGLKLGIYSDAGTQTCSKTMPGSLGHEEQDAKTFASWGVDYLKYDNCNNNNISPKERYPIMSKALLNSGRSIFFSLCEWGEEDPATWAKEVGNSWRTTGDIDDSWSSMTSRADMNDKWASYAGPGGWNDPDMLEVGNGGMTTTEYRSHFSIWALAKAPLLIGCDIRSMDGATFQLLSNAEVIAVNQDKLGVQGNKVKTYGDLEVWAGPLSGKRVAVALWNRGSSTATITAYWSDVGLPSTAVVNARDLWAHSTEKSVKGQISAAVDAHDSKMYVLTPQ
Alpha-galactosidase A (Homo sapiens), sequence (P06280 whole entry, looked up): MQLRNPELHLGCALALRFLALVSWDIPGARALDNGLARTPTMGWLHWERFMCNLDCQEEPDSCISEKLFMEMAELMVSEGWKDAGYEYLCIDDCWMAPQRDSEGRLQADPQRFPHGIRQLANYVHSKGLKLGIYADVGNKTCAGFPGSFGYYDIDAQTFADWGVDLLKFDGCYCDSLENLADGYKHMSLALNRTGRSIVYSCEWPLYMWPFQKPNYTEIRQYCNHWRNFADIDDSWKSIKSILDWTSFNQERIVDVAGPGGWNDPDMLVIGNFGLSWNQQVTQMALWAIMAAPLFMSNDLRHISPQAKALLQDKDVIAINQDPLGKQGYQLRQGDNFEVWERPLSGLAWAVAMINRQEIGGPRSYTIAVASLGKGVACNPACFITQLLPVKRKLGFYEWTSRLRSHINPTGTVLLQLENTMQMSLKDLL

Nc1ccncc1
outcome [1]: inactive
outcome [2]: inactive

O=c1[nH]c2ccccc2n1C1CCN(CCCC(c2ccc(F)cc2)c2ccc(F)cc2)CC1
outcome [1]: inactive
outcome [2]: inactive

Clc1ccc(COC(Cn2ccnc2)c2ccc(Cl)cc2Cl)cc1 (configuration not stated)
Potency [3]: inactive
Potency [4]: 50.1 µM (active)

CN1CCN(C2=Nc3cc(Cl)ccc3Nc3ccccc32)CC1
outcome [5]: inactive

CCCN(CCC)CCc1cccc2c1CC(=O)N2
outcome [5]: inactive

N=c1nc(N2CCCCC2)cc(N)n1O
outcome [5]: inactive

CC(C)[N+](C)(CCOC(=O)C1c2ccccc2Oc2ccccc21)C(C)C
outcome [5]: inactive

COC(=O)Nc1nc2ccc(C(=O)c3cccs3)cc2[nH]1
outcome [5]: inactive

COc1ccc(Cc2nccc3cc(OC)c(OC)cc23)cc1OC
outcome [5]: inactive

CN1CCN(CCCN2c3ccccc3Sc3ccc(C(F)(F)F)cc32)CC1
outcome [5]: inactive

OCCN1CCN(CCCN2c3ccccc3Sc3ccc(C(F)(F)F)cc32)CC1
outcome [5]: inactive

CN1CCC[C@@H]1CCO[C@](C)(c1ccccc1)c1ccc(Cl)cc1
outcome [5]: inactive

O=C(c1ccc(OCCN2CCCCC2)cc1)c1c(-c2ccc(O)cc2)sc2cc(O)ccc12
outcome [5]: inactive

CC1(C)NC(=O)N(c2ccc([N+](=O)[O-])c(C(F)(F)F)c2)C1=O
outcome [5]: inactive

Cc1ccccc1N1C(=O)c2cc(S(N)(=O)=O)c(Cl)cc2NC1C (configuration not stated)
outcome [5]: inactive

Nc1ncn([C@@H]2O[C@H](CO)[C@@H](O)[C@H]2O)c(=O)n1
outcome [5]: inactive

Cn1ccc2cc3c(cc21)CCN3C(=O)Nc1cccnc1
outcome [5]: inactive

CC(C)NCC(O)COc1cccc2[nH]ccc12 (configuration not stated)
outcome [5]: inactive

NNCCc1ccccc1
outcome [5]: inactive
